LGR2 antag – blocks bursicon-induced cAMP signaling via Drosophila LGR2 | hit rate 0.35% among 380,000 | inhibition, % at 9.99 µM | HEK293 LGR2, CRE-luciferase, bursicon-stimulated, 4 h;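 active = drop in luminescence signal, shown as inhibition above about 50% in the replicate tests, limit read from the data, passing the limit was not always enough; inconclusive = probably only some replicates passing the limit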;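 note: agonist challenge used bursicon conditioned medium at about half maximal strength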
EBV LMP1 NFkB – reduces LMP1-driven NF-kappaB luciferase signal; inhibition, % at 12.5 µM; hit rate 0.69% among 350,000; LMP1-induced NF-kappaB luciferase reporter cells, luminescence; in the data active = inhibition above about 41%; inconclusive = no clear call, values can overlap the other calls;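 note: 0% = neutral control wells and 100% = reference inhibitor control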
TROY signal inh – blocks TROY-dependent signaling in reporter cells; inhibition, % at 10 µM; Q293 LMP1-TROYcd NF-kB luciferase reporter, 4 h; AID 1347056; hit rate 0.98% among 360,000;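 active = compounds whose plate-normalised and pattern-corrected inhibition of the luciferase reporter signal at the single screening dose is 50% or more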
PAX8 reporter – PAX8 transcriptional activity inhibition. RMG-I TPO-luciferase reporter, SteadyGlo, 24 h. inhibition, % at 12.6 µM. hit rate 1.2% among 360,000;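 active = mean replicate inhibition at least 60% with every replicate also reaching 60%; inconclusive = only one of the two criteria is met; inactive = mean below 60% and not all replicates reaching 60%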;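 note: luciferase light reporting Pax8 driven TPO promoter activity; plate controls were median of neutral control wells for no effect and mitoxantrone controls for full effect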
TWEAK-Fn14 inh – TWEAK-Fn14 signaling inhibition; hit rate 2% among 360,000; inhibition, % at 10 µM; TWEAK-stimulated Fn14 reporter cells, luciferase luminescence, 8 h; AID 1159606; in the data active = inhibition above about 50%
EWS-Fli block – inhibitors of EWS/Fli oncoprotein transcriptional activity | AID 651661 | hit rate 0.67% among 350,000 | inhibition, % at 12.6 µM | A673 NR0B1-luciferase reporter, viability-normalised;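 active = mean inhibition of at least 50% after viability correction, with every replicate also passing that limit; inconclusive = mean reaches 50% but only one of two replicates passes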;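 note: firefly luciferase signal divided by Alamar Blue viability fluorescence both relative to DMSO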
* marks the source's active call; other numbers are inactive results; ? = inconclusive; nt = no result given. Rows were chosen to be rich in hits. Some 3.2% of all compounds tested hit in one or more screens of this group.

SMILES	LGR2 antag	EBV LMP1 NFkB	TROY signal inh	PAX8 reporter	TWEAK-Fn14 inh	EWS-Fli block
COc1ccc(C(=O)/C=C/C(=O)N(CC(=O)NC2CCCCC2)Cc2cccs2)c(O)c1	nt	59*	42	60	82*	64*
COc1ccc(NC(=O)N(C)C[C@@H]2Oc3ccc(NC(=O)NC(C)C)cc3C(=O)N([C@@H](C)CO)C[C@@H]2C)cc1	0	nt	nt	15	nt	-10
CCC(=O)c1ccc2c(c1)OCCO2	-9	6	-8	10	5	-11
CC(C)c1noc2ncc(C(=O)c3cc(Cl)cc(Cl)c3O)cc12	nt	7	62*	nt	10	nt
C[C@@H]1CCCCO[C@@H](CN(C)C(=O)Nc2ccc3c(c2)OCO3)[C@H](C)CN([C@@H](C)CO)C(=O)c2cc(NC(=O)Cc3ccccc3)ccc2O1	24	nt	nt	-17	nt	-4
CCOc1ccccc1NC(=O)Nc1ccc2c(c1)OCO2	-16	1	-18	-24	-35	-46
COc1ccccc1-c1nnc2sc(-c3ccc(N(C)C)cc3)nn12	-6	0	24	29	23	60*
Cc1ccc2cc(CCNS(=O)(=O)c3ccc(F)cc3)c(=O)[nH]c2c1C	7	0	56*	-6	59*	1
COc1ccccc1CNC(=O)Cc1ccc(OC)c(OC)c1	4	5	13	11	68*	25
C=CCC[C@@H](Cc1ccc(F)cc1)C(=O)OC[C@H](Cc1c[nH]c2ccccc12)NC(=O)[C@H](CC=C)CC(=O)N(CCO)Cc1ccccc1	35	18	17	10	60*	9
Fc1ccc(CNc2ncccn2)cc1	-3	0	-2	13	15	-14
COC(=O)c1ccc(COc2ccccc2/C=C/C(=O)c2ccc(OCC(=O)O)cc2)cc1	19	69*	-7	18	6	25
O=C(C[C@@H]1C[C@H]2c3cc(NC(=O)Nc4ccccc4F)ccc3O[C@H]2[C@H](CO)O1)NCCc1ccccc1	-6	nt	nt	nt	nt	-36
COC(=O)c1c(C)[nH]c(C(=O)C(C)OC(=O)C2CC(=O)N(c3ccc(C)cc3)C2)c1C (stereo not drawn)	-49	10	54*	5	24	3
C[C@@H]1CCCCO[C@H](CN(C)C(=O)Nc2ccc(C(F)(F)F)cc2)[C@@H](C)CN([C@H](C)CO)C(=O)c2cc(NS(=O)(=O)c3cccs3)ccc2O1	8	nt	nt	3	nt	-14
Cc1cccc(-c2cc3c(N=O)c4ccccc4c-3n[nH]2)c1	-10	-25	38	-66	53*	-4
CCCOc1ccc(/C=N/Nc2ccccc2[N+](=O)[O-])c(O)c1	nt	24	91*	-111	98*	23
O=C(c1cc(-c2ccccc2)n[nH]1)N1CCc2c([nH]c3ccccc23)C1c1ccccn1 (stereo not drawn)	1	5	41	30	59*	23
Cc1ccc(C(=O)Nc2nc(-c3ccccn3)cs2)s1	nt	27	-35	43	-12	-33
COc1ccc(-c2[nH]c(-c3ccc4c(c3)OCO4)nc2-c2ccccc2)cc1	nt	6	60*	nt	31	nt
O=C(Cc1ccccn1)N[C@H]1CC[C@H](CCn2cc(-c3ccccc3)nn2)O[C@@H]1CO	-1	nt	nt	79*	nt	-6
COCC(=O)N(C)C[C@H]1Oc2cc(C#Cc3cccnc3)ccc2S(=O)(=O)N([C@H](C)CO)C[C@@H]1C	11	nt	nt	-20	nt	-17
COc1cc(CC(=O)NC2CCCc3ccccc32)cc(OC)c1OC (stereo not drawn)	2	-6	-2	0	-1	3
C[C@@H]1CCCCO[C@H](CN(C)Cc2ccc(C(=O)O)cc2)[C@@H](C)CN([C@H](C)CO)C(=O)c2cc(NC(=O)Nc3ccc4c(c3)OCO4)ccc2O1	0	nt	nt	1	nt	-18
O=C(NC1CCN(S(=O)(=O)c2ccc(F)cc2)CC1)c1ccco1	18	1	3	-6	-2	0
SMILES	LGR2 antag	EBV LMP1 NFkB	TROY signal inh	PAX8 reporter	TWEAK-Fn14 inh	EWS-Fli block
CCN(CC)c1ccc2c(O)cc(=O)oc2c1	-136	-5	-10	9	86*	-8
O=C(NCC[C@H]1CC[C@H](NC(=O)Nc2cc(F)ccc2F)[C@@H](CO)O1)Nc1ccc(Cl)cc1	-10	nt	nt	-27	nt	-15
CCn1cc(C(=O)NC(C)C23CC4CC(CC(C4)C2)C3)cn1 (stereo not drawn)	-3	3	3	30	-8	1
CCOc1cc(/C=C2/C(=N)N3N=C(CC)SC3=NC2=O)ccc1OC(=O)c1ccco1	17	43*	17	0	3	nt
Cn1c(Sc2ccc(Cl)cc2)c(C=O)c2ccccc21	nt	22	55*	nt	80*	nt
COc1ccc(CN(C)C[C@@H]2Oc3ccc(NC(=O)Cn4cnnn4)cc3CC(=O)N([C@@H](C)CO)C[C@@H]2C)cc1	-1	nt	nt	14	nt	-1
COc1ccc(CCNC(=O)Nc2ccc3c(c2)c(=O)n(C)n3Cc2ccc(F)cc2)cc1OC	-23	nt	16	5	-5	-3

From PubChem BioAssay
